The values that follow come from PubChem BioAssay (Tox21).

Each structure is given as a SMILES string. Values without a mark were called inactive. Inconclusive results are not listed. Calls of active or inactive are those of the source. Unless noted, calls follow the shape of the dose curve; as a rule, active = well fitted curve in the direction sought with a large enough effect in the repeat runs; inconclusive = weak or mixed curves; inactive = no such curve, though single readings can be large; an effect the other way counts as inactive or inconclusive.

Assay [1] can be described thus: qHTS assay for small molecule agonists of the p53 signaling pathway (AID 651631; calls by dose curve; also: nearly all actives have a fitted effect of over 15% in size). In short, it runs like this:
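Beta-lactamase reporter activity under p53 response elements was quantified in HCT-116 cells by FRET fluorescence, following 16 h incubation with test compounds at 37 °C and 2 h substrate development at room temperature.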
A general note: Quantitative high-throughput screening tests each substance at several concentrations.

Assay [2] can be described thus: qHTS assay for small molecules that induce genotoxicity in human embryonic kidney cells expressing luciferase-tagged ATAD5 (AID 651632). Also: nearly all actives have a fitted effect of over 15% in size. In short, it runs like this:
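Luminescent reporter readout, HEK293T ATAD5-luc line: 16 hr drug exposure (37C, 5% CO2) followed by Amplite, 30 min RT.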

Assay [3] is described as follows: qHTS assay for small molecule agonists of the p53 signaling pathway - cell viability (AID 651633; calls by dose curve;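 also: p53RE-bla HCT reporter cells with a stable beta-lactamase p53 reporter; series mostly up to about 83 µM; nearly all actives have a fitted effect of over 30% in size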). The essentials: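 p53RE-bla cells, seeded at 4,000 per well and rested 5 h at 37 C/5% CO2, received compounds in DMSO for 16 h at 37 C. CellTiter-Glo was then added, and luminescence was read after 30 min at room temperature to gauge cytotoxicity.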
Assay [4] can be described thus: qHTS assay for small molecule disruptors of the mitochondrial membrane potential - cell viability (AID 720634; calls by dose curve;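 also: human HepG2 liver cancer cells; series mostly up to about 83 µM; nearly all actives have a fitted effect of over 20% in size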). In short, it runs like this:
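HepG2, 1 hr compound, 37 C. ATP luminescence via CellTiter-Glo, 30 min RT, same well as m-MPI.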

Assay [5] in a line: qHTS assay for small molecule disruptors of the mitochondrial membrane potential (AID 720635). Also: potency is read from the fitted curve at half-maximal effect. The essentials: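 HepG2 cells (2,000/well) attached overnight at 37C, then took compound for 1 hr at 37C, 5% CO2. Mito-MPS dye was added for 30 min; fluorescence was read at 490/535 nm (monomers) and 540/590 nm (aggregates).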
Assay [6] is described as follows: qHTS assay to test for compound auto fluorescence at 590 nm (red) in HepG2 cells (AID 720674). The essentials:
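Rose Bengal sodium served as the red fluorophore standard. HepG2 monolayers (overnight attachment, MEM with 10% FBS) were exposed to test compounds for 1 hr at 37 C and read at Ex 540/Em 590 nm.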

Assay [7] in a line: qHTS assay to test for compound auto fluorescence at 460 nm (blue) in HEK293 cells (AID 720678). The essentials:
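HEK293, 2,000 cells/well, 10% dialyzed FBS; attach 4-5 hr 37C; pin compound or DMSO; o/n 37C/5% CO2; fluorescence 405/460 nm; triamterene-equivalent units.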

Assay [8] is described as follows: qHTS assay to test for compound auto fluorescence at 590 nm (red) in HEK293 cells (AID 720679). In short, it runs like this:
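Intensity at 540nm excitation and 590nm emission is reported as Rose Bengal sodium-equivalent autofluorescence. Measurements followed overnight exposure (37C, 5% CO2) of HEK293 cells, 2,000 per well, to 23 nL compound.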

Assay [9] is described as follows: qHTS assay to test for compound auto fluorescence at 535 nm (green) in HEK293 cells (AID 720680).
The nature of assay [10]: qHTS assay to test for compound auto fluorescence at 535 nm (green) in HEK293 cell free culture (AID 720682). The essentials:
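Each library compound, or DMSO control, is added by pintool to medium alone, comprising DMEM and 10% FBS. Emission at 535 nm following 485 nm excitation is quantified against fluorescein.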

The nature of assay [11]: qHTS assay to test for compound auto fluorescence at 590 nm (red) in HEK293 cell free culture (AID 720683). In short, it runs like this: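 Tox21 10K library compounds were pinned into cell-free DMEM with 10% FBS and fluorescence was read at excitation 540 nm. Activity is expressed as Rose Bengal sodium equivalency.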
Assay [12] can be described thus: qHTS assay to test for compound auto fluorescence at 590 nm (red) in HepG2 cell free culture (AID 720684). The essentials:
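Red fluorescence (540 nm excitation, 590 nm emission) was measured after compound transfer into cell-free MEM supplemented with 10% FBS. Values are equivalencies against Rose Bengal sodium.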

The nature of assay [13]: qHTS assay to test for compound auto fluorescence at 460 nm (blue) in HepG2 cell free culture (AID 720685). In short, it runs like this:
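Compound (23 nL) or DMSO pinned into cell-free MEM with 10% FBS; blue fluorescence read at 405/460 nm excitation/emission, expressed as auto-fluorescence equivalency to triamterene.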

Assay [14] is described as follows: qHTS assay to test for compound auto fluorescence at 535 nm (green) in HepG2 cell free culture (AID 720686).
Assay [15] in a line: qHTS assay to test for compound auto fluorescence at 460 nm (blue) in HepG2 cells (AID 720687). The essentials: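 Cells (2,000/well in MEM with 10% FBS) attached overnight at 37 C, then were exposed to compound or DMSO for 1 hr at 37 C, 5% CO2. Fluorescence read at Ex/Em 405/460 nm, expressed as triamterene-equivalent signal.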
Assay [16] is described as follows: qHTS assay for small molecules that induce genotoxicity in human embryonic kidney cells expressing luciferase-tagged ATAD5 - cell viability (AID 651634; calls by dose curve; also: nearly all actives have a fitted effect of over 25% in size). In short, it runs like this:
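Viability read: CellTiter-Fluor fluorescence, 30 min at 37C. Cells: HEK293T, luciferase-tagged ATAD5. Exposure: 15.5 hr, 37C, 5% CO2, compound or DMSO vehicle.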

Assay [17] is described as follows: qHTS assay to test for compound auto fluorescence at 535 nm (green) in HepG2 cells (AID 720675).
Assay [18] is described as follows: qHTS assay to test for compound auto fluorescence at 460 nm (blue) in HEK293 cell free culture (AID 720681). The essentials:
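Test compounds were pinned into cell-free culture medium (DMEM with 10% FBS) and fluorescence was read directly at Ex/Em 405/460 nm. Signals were expressed as fluorescence equivalents of triamterene, with DMSO vehicle as control.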

The target of assay [19] is Glucocorticoid receptor (Homo sapiens) (UniProt P04150). Put plainly: qHTS assay to identify small molecule agonists of the glucocorticoid receptor (GR) signaling pathway (AID 720691; active = well fitted activation curve with a large enough effect in the signal ratio in the repeat runs, not every such curve was filed as active; the % refers to the signal ratio). In short, it runs like this:
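qHTS in GR-bla HeLa cells: 4 h settling at 37 C/5% CO2, 18 h compound incubation at 37 C, 2 h LiveBLAzer B/G FRET substrate at room temperature, fluorescence intensity measured.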

Assay [20] has the same target. Description: qHTS assay to identify small molecule antagonists of the glucocorticoid receptor (GR) signaling pathway (AID 720692; active = well fitted inhibition curve with a large enough effect in the signal ratio in the repeat runs, not every such curve was filed as active; the % refers to the signal ratio). In short, it runs like this: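 Inhibition of glucocorticoid signalling is measured in HeLa cells with a GRE-controlled beta-lactamase reporter; cells are co-treated with compound and 5 nM dexamethasone (final) for 18 h before FRET substrate readout.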

Glucocorticoid receptor (Homo sapiens), sequence (P04150 whole entry, looked up): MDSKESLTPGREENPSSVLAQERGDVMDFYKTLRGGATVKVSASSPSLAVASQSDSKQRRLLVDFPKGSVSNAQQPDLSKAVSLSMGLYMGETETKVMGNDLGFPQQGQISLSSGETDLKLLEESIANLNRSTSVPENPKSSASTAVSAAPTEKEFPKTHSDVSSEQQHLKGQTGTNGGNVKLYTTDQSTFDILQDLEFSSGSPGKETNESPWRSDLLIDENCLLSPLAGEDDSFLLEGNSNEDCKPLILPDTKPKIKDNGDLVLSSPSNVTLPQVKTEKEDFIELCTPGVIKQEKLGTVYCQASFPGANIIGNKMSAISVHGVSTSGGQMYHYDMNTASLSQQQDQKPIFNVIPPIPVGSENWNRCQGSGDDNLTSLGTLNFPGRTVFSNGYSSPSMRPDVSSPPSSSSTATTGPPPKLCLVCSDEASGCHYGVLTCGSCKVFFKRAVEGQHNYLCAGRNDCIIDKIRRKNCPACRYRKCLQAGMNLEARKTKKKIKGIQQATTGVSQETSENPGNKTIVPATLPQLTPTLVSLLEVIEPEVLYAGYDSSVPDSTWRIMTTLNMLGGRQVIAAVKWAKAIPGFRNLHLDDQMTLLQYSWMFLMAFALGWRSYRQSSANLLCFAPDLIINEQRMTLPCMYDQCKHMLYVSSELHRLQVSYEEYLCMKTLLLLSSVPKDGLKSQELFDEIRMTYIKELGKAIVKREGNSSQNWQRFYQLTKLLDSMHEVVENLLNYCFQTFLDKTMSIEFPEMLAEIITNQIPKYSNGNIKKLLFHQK

For the compound `O=C1[C@H](CC[C@H](O)c2ccc(F)cc2)[C@@H](c2ccc(O)cc2)N1c1ccc(F)cc1`, the Potency result in assay [1], in [2], in [3], in [4], in assay [7] and in assay [13] was “inactive” each time. The Potency result in assay [15] was “inactive”. For the same compound, the Potency in [5] is 23.7 µM (active). In addition, the result in assay [6], in [8], in assay [9], in assay [10], in assay [11] and in [12] was inactive. In addition, the outcome in assay [14] was inactive.
As for `CC1=CCC(C(C)C)C=C1` (stereo not drawn), the Potency result in assay [1], in assay [2], in assay [3], in assay [16], in assay [7] and in assay [15] was “inactive” in each case. In addition, the outcome in [6], in [17], in assay [8], in [9], in assay [10] and in assay [11] was inactive. Also, the result in [12] and in assay [14] was inactive.
`CC(=O)O[C@H]1C[C@@H]2CC[C@@H]3[C@H](CC[C@@]4(C)[C@H]3C[C@H]([N+]3(C)CCCCC3)[C@@H]4OC(C)=O)[C@@]2(C)C[C@@H]1N1CCCCC1`: the Potency entry in assay [1], in [2], in assay [3], in [4], in assay [5] and in assay [7] was “inactive” throughout. Moreover, the Potency result in [18], in assay [13] and in [15] was “inactive” in each case. The result in assay [6], in assay [17], in assay [8], in assay [9], in assay [10] and in [11] was inactive. Further, the compound was called inactive in assay [12] and in assay [14].
With `SC1CCCC1`, the Potency entry in assay [2], in [3], in assay [16], in assay [4], in [5] and in [7] was “inactive” throughout. In addition, the Potency entry in assay [18] and in assay [13] was “inactive” each time. The result in assay [6], in assay [17], in assay [8], in assay [9], in assay [10] and in assay [11] was inactive. For the same compound, the outcome in assay [12] and in assay [14] was inactive.
Consider `N#CCCNCCC#N`, for which the Potency entry in assay [2], in assay [3], in [16], in assay [4], in [5] and in assay [7] was “inactive” each time. In addition, the Potency entry in assay [18], in assay [13] and in assay [15] was “inactive” in each case. Besides, the compound was classed as inactive in assay [6], in assay [17], in [8], in assay [9], in assay [10] and in assay [11]. Also, the compound was called inactive in assay [12] and in assay [14].
In the case of `CCCCCCCC/C=C\CCCCCCCC(N)=O`, the Potency entry in assay [2], in assay [3], in assay [16], in assay [4], in assay [7] and in [18] was “inactive” each time. The Potency result in assay [13], in [15], in assay [19] and in assay [20] was “inactive” each time. Besides, the Potency in [5] was 48.5 µM (active). Also, the outcome in assay [6], in [17], in [8], in assay [9], in assay [10] and in assay [11] was inactive. Besides, the compound was called inactive in assay [12] and in [14].
Turning to `C[C@@H](C1=C(CCN(C)C)Cc2ccccc21)c1ccccn1`, the Potency entry in [2], in assay [3], in assay [16], in assay [4], in assay [5] and in [7] was “inactive” each time. The Potency result in assay [18], in assay [13] and in [15] was “inactive” throughout. Moreover, the call in assay [6], in [17], in [8], in assay [9], in assay [10] and in [11] was inactive. For the same compound, the compound was called inactive in assay [12] and in [14].
With `O=C(O)/C=C/c1cnc[nH]1`, the Potency result in assay [1], in [3], in assay [16], in [5], in assay [7] and in assay [18] was “inactive” in each case. Besides, the Potency entry in [13], in assay [15], in assay [19] and in assay [20] was “inactive” in each case. Besides, the compound was called inactive in assay [6], in assay [17], in assay [8], in [9], in assay [10] and in assay [11]. Moreover, the result in assay [12] and in assay [14] was inactive.
